Measurements taken from PubChem BioAssay (NCI).
Compounds without any hit were thinned out: in the full panel of roughly 83,000, 20% have a hit.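 Plates (96-well) were seeded with cells, treated with compound at one concentration, and incubated for 48 hours before percent growth was determined.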 Calls of active or inactive are those of the source. Rule for the calls: active = growth percent below 10; inactive = the rest.

Experiments:
Assay in all cases: NCI-60 one-dose screen, 48 h (100 = growth as untreated, 0 = no growth, -100 = all killed)
Details in all cases: 10 µM unless noted
NCI-H23 lung = test system: NCI-H23 lung
NCI-H226 lung = test system: NCI-H226 lung
NCI-H322M lung = test system: NCI-H322M lung
HOP-62 NSCLC = test system: HOP-62 NSCLC
NCI-H460 lung = test system: NCI-H460 lung
HOP-92 NSCLC = test system: HOP-92 NSCLC
NCI-H522 lung = test system: NCI-H522 lung
A549/ATCC NSCLC = test system: A549/ATCC NSCLC
786-0 renal = test system: 786-0 renal
COLO 205 colon = test system: COLO 205 colon
DU-145 prostate = test system: DU-145 prostate
K-562 leukemia = test system: K-562 leukemia
MALME-3M melanoma = test system: MALME-3M melanoma
MDA-MB-231 breast = test system: MDA-MB-231 breast
RXF 393 renal = test system: RXF 393 renal
SF-268 CNS = test system: SF-268 CNS
SF-295 CNS = test system: SF-295 CNS
SF-539 CNS = test system: SF-539 CNS
UACC-257 melanoma = test system: UACC-257 melanoma
M14 melanoma = test system: M14 melanoma

Measured: growth

CCOC(=O)c1c(CN2CCN(C)CC2)nc2ccc(Cl)cc2c1-c1ccccc1
active: UACC-257 melanoma -38% | M14 melanoma -24.5%
inactive: NCI-H23 lung 74.7% | NCI-H226 lung 103% | NCI-H322M lung 108% | HOP-62 NSCLC 70.8% | NCI-H460 lung 59.5% | HOP-92 NSCLC 30.8% | NCI-H522 lung 65.8% | A549/ATCC NSCLC 67.2% | 786-0 renal 57.5% | COLO 205 colon 97% | DU-145 prostate 85.7% | K-562 leukemia 11.7% | MALME-3M melanoma 38.6% | MDA-MB-231 breast 70.7% | RXF 393 renal 42.9% | SF-268 CNS 77.9% | SF-295 CNS 28.8% | SF-539 CNS 61.9%

CCOC(=O)n1cc(-c2nonc2-c2cn(C)c3ncccc23)c2ccccc21
inactive: NCI-H23 lung 79.2% | NCI-H226 lung 58.7% | NCI-H322M lung 87.3% | HOP-62 NSCLC 87.8% | NCI-H460 lung 64.2% | HOP-92 NSCLC 66.1% | NCI-H522 lung 71.1% | A549/ATCC NSCLC 82% | 786-0 renal 88.8% | COLO 205 colon 93% | DU-145 prostate 97.1% | K-562 leukemia 40.6% | MALME-3M melanoma 84.4% | MDA-MB-231 breast 63.8% | RXF 393 renal 81.7% | SF-268 CNS 82.2% | SF-295 CNS 82.8% | SF-539 CNS 92.3% | UACC-257 melanoma 98% | M14 melanoma 90.1%

CC(=O)Nc1ccc(-n2c(O)c(/C=N/NC(=O)Cc3ccccc3Nc3c(Cl)cccc3Cl)sc2=S)cc1
inactive: NCI-H23 lung 95.4% | NCI-H226 lung 104% | NCI-H322M lung 102% | HOP-62 NSCLC 99.7% | NCI-H460 lung 101% | HOP-92 NSCLC 92.7% | NCI-H522 lung 94.2% | A549/ATCC NSCLC 101% | 786-0 renal 102% | COLO 205 colon 119% | DU-145 prostate 105% | K-562 leukemia 94.6% | MALME-3M melanoma 108% | MDA-MB-231 breast 107% | RXF 393 renal 105% | SF-268 CNS 94.4% | SF-295 CNS 99.4% | SF-539 CNS 98.4% | UACC-257 melanoma 103% | M14 melanoma 103%

COc1ccc(-c2nc3ccc(-c4nc5ccc(N6CCN(c7ccccc7)CC6)cc5[nH]4)cc3[nH]2)cc1OC
active: NCI-H23 lung -21.4% | NCI-H322M lung -2.95% | NCI-H460 lung -6.7% | NCI-H522 lung -33% | A549/ATCC NSCLC -56.2% | 786-0 renal -79.8% | COLO 205 colon -70.9% | DU-145 prostate -42.4% | K-562 leukemia -31.7% | MALME-3M melanoma -63.8% | MDA-MB-231 breast -22% | RXF 393 renal -37.1% | UACC-257 melanoma -19.8% | M14 melanoma 1.2%
inactive: NCI-H226 lung 69.9% | HOP-62 NSCLC 27% | HOP-92 NSCLC 13.6% | SF-268 CNS 11.4% | SF-295 CNS 22.1% | SF-539 CNS 17.5%

O=C1/C(=C/C(Cl)=C/c2ccccc2)SC(=S)N1CCc1ccc(O)cc1
active: NCI-H23 lung -18.1% | HOP-62 NSCLC -6.2% | NCI-H460 lung 0.138% | HOP-92 NSCLC -1.85% | NCI-H522 lung -7.91% | A549/ATCC NSCLC -5.56% | 786-0 renal -47% | COLO 205 colon -9.3% | K-562 leukemia 5.68% | MALME-3M melanoma -2.34% | RXF 393 renal -46.1% | SF-295 CNS 4.96% | SF-539 CNS 3.33% | M14 melanoma -12.7%
inactive: NCI-H226 lung 55.7% | NCI-H322M lung 44% | DU-145 prostate 15.8% | MDA-MB-231 breast 27.3% | SF-268 CNS 19.8% | UACC-257 melanoma 17.4%

Cc1cc(C)nc(SC2=C(Nc3cccc(Cl)c3)C(=O)N(Cc3ccccc3)C2=O)n1
inactive: NCI-H23 lung 82% [30 µM] | NCI-H226 lung 83% [30 µM] | NCI-H322M lung 88.8% [30 µM] | HOP-62 NSCLC 90.3% [30 µM] | NCI-H460 lung 62.5% [30 µM] | NCI-H522 lung 67.9% [30 µM] | A549/ATCC NSCLC 26.4% [30 µM] | 786-0 renal 72.1% [30 µM] | COLO 205 colon 78.2% [30 µM] | DU-145 prostate 79.6% [30 µM] | K-562 leukemia 51.8% [30 µM] | MALME-3M melanoma 91.9% [30 µM] | MDA-MB-231 breast 61.2% [30 µM] | RXF 393 renal 72.6% [30 µM] | SF-268 CNS 66.8% [30 µM] | SF-539 CNS 69.7% [30 µM] | UACC-257 melanoma 71.7% [30 µM] | M14 melanoma 74.8% [30 µM]
active: HOP-92 NSCLC -7.47% [30 µM] | SF-295 CNS -12.3% [30 µM]

Cc1ccc(O)c(N2C(=NCc3ccco3)NS(=O)(=O)c3cnccc32)c1
active: SF-295 CNS 0.898%
inactive: NCI-H23 lung 95.2% | NCI-H226 lung 101% | NCI-H322M lung 114% | HOP-62 NSCLC 100% | NCI-H460 lung 104% | HOP-92 NSCLC 27.7% | NCI-H522 lung 93.3% | A549/ATCC NSCLC 83.7% | 786-0 renal 105% | COLO 205 colon 125% | DU-145 prostate 118% | K-562 leukemia 71.4% | MALME-3M melanoma 107% | MDA-MB-231 breast 111% | RXF 393 renal 57.9% | SF-268 CNS 100% | SF-539 CNS 97.9% | UACC-257 melanoma 124% | M14 melanoma 98.4%
